Source: PubChem BioAssay AID2289 (National Center for Advancing Translational Sciences (NCATS), 2010)
The whole screen tested about 340,000 compounds, of which about 3,300 (0.97%) were called active. About 9% were inconclusive and are not listed. Calls follow the shape of the dose curve; as a rule, active = well fitted inhibition curve with a large enough effect; inconclusive = small, poorly fitted or top-dose-only effect, or effect the other way; inactive = flat fitted curve, though single readings scatter. The list shows a part of the results.

experiment: qHTS Assay for Modulators of miRNAs and/or Inhibitors of miR-21; conditions: HeLa miR-21-FLuc reporter, luciferase luminescence, 48 h; actives lower the signal; also: nearly all actives have a fitted effect of over 55% in size
Summary of the method: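 Luminescence from a firefly luciferase reporter carrying a miR-21 binding site downstream, stably expressed under a CMV promoter in HeLa cells that make miR-21 endogenously, reports miRNA modulation after 48 h compound exposure up to approximately 40uM final.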
Potency is read from the fitted curve at half-maximal effect.

Potency, active:
CC(=O)Nc1ccc(C(=O)/C=C/c2ccc[nH]2)cc1 13.1 µM
COc1ccc(N2Cc3ccc(OC)c(OC)c3C2=O)cc1 2.07 µM
Cc1ccc(OCC(=O)Nc2ccccc2F)cc1C 4.14 µM
Cc1cccc(OCC(=O)Nc2ccccc2F)c1 6.56 µM
O=C(CSc1nnc(-c2ccccc2Cl)o1)Nc1ccc2c(c1)OCCO2 6.56 µM
Cc1ccc(NC(=O)CSc2nnc(-c3cccs3)o2)cc1S(=O)(=O)N(C)C 8.26 µM
Cc1nc(NC(=O)CSc2nnc(-c3ccc4c(c3)OCO4)o2)c(Cl)cc1Cl 16.5 µM
O=C(CSCc1ccccc1Cl)Nc1ccc2c(c1)OCCO2 2.07 µM
Cc1ccc(/C=C/C(=O)NCc2cccs2)c(C)c1 5.85 µM
COc1ccc(N(/N=C2\Sc3ccccc3C2=O)C(C)=O)cc1 0.261 µM
O=C(COC(=O)c1ccc[nH]c1=O)NCCc1ccc(Cl)cc1Cl 1.65 µM
COc1ccc(/C=C/c2nc(-c3ccccc3O)n[nH]2)cc1 2.33 µM
COc1ccc(/C=C/c2nc(-c3ccccc3O)n[nH]2)cc1OC 4.65 µM
CCc1nc2ccc(C(=O)NCCc3ccco3)cc2nc1CC 14.7 µM
COc1cc(C(F)(F)F)ccc1C(=O)NCCc1ccco1 7.36 µM
O=C(CSCc1ccccc1)N1CCN(c2ccccc2)CC1 6.56 µM
O=C(CCSc1ccccc1)N1CCN(c2ccccc2)CC1 6.56 µM
CC1CCN(C(=O)CSCc2ccc(Cl)cc2)CC1 11.7 µM
O=C(CCSc1ccccc1)N1CCN(c2ccccc2F)CC1 7.36 µM
Cc1ccc(SCCC(=O)N2CCC(C)CC2)cc1 7.36 µM
CN(C)c1ccc(/C=C2\CCCc3c2nc2ccccc2c3C(=O)O)cc1 4.65 µM
O=C(O)c1c2c(nc3ccccc13)/C(=C/c1ccc(OC(F)F)cc1)CCC2 14.7 µM
Cc1ccc2oc(-c3ccc(Cl)c(NC(=O)c4cc5ccccc5o4)c3)nc2c1 5.85 µM
Cc1cc2nc(-c3ccc(NC(=O)C(C)C)cc3)oc2cc1C 0.369 µM
Cc1ccc2oc(-c3ccc(C)c(NC(=O)c4ccc(-c5ccccc5[N+](=O)[O-])o4)c3)nc2c1 8.26 µM
Cc1ccc2oc(-c3ccc(NC(=O)c4cccc(F)c4)c(C)c3)nc2c1 7.36 µM
Cc1cc2nc(-c3ccc(NC(=O)c4cc5ccccc5o4)cc3)oc2cc1C 8.26 µM
C/C(=N\NC(=O)c1ccoc1C)c1ccccc1 1.85 µM
CCc1ccc(C(=O)N/N=C/c2cccc3ccccc23)nc1 8.26 µM
Cc1ccc(NC(=O)c2ccoc2C)cc1C 4.14 µM
C/C(=N\NC(=O)c1ccoc1C)c1cccc2ccccc12 7.36 µM
Cc1occc1C(=O)N/N=C/c1cnn(C)c1C 13.1 µM
Cc1occc1C(=O)NNC(=S)Nc1ccccc1C(F)(F)F 8.26 µM
C/C(=N\NC(=O)c1ccco1)c1ccc(-c2ccccc2)cc1 2.93 µM
C/C(CC(=O)NC(C)(C)C)=N\NC(=O)c1ccco1 6.56 µM
Cc1occc1C(=O)NNC(=O)c1ccccc1C(=O)O 1.17 µM
Cc1occc1C(=O)N/N=C/c1cccc2ccccc12 2.07 µM
C/C(=N/NC(=O)c1ccoc1C)c1ccc(N2CCOCC2)cc1 0.927 µM
O=[N+]([O-])c1ccccc1-c1cc(-c2ccccc2O)n[nH]1 2.07 µM
c1nc(NCCN2CCOCC2)c2c3c(sc2n1)CCCCC3 16.5 µM
Cc1ccc(O)c(NC(=O)c2cc(-c3ccco3)on2)c1 13.1 µM
Cc1ccc(O)c(NC(=O)c2cc(-c3ccccc3)on2)c1 2.61 µM
Cc1ccc(O)c(NC(=O)c2cc(-c3cccs3)on2)c1 4.65 µM
O=C(Nc1cc(Cl)ccc1O)c1cc(-c2ccco2)on1 16.5 µM
Cc1cc(NCc2ccccn2)ccc1Br 9.27 µM
COc1ccc(-c2nc(C#N)c(NCCCn3ccnc3)o2)cc1OC 16.5 µM
COc1ccc(-c2nc(C#N)c(NCc3ccc(C)cc3)o2)cc1OC 7.36 µM
CC(C)(C)c1ccc(-c2nc(C#N)c(NCc3ccncc3)o2)cc1 4.14 µM
COc1ccc(-c2nc(C#N)c(NCCc3ccccc3)o2)cc1 9.27 µM
COc1ccc(-c2nc(C#N)c(NCCc3ccccc3)o2)cc1OC 2.93 µM
CCC(=O)Nc1cccc(OCc2cc(=O)n3cc(C)ccc3n2)c1 6.56 µM
Cc1csc2ncc(C(=O)Nc3ccc4c(c3)OCCO4)c(=O)n12 0.208 µM
O=C(Nc1ccc2c(c1)OCCO2)c1cnc2n(c1=O)CCS2 1.47 µM
COc1ccc(-c2noc(-c3ccoc3C)n2)cc1 2.07 µM
COc1cccc(-c2noc(-c3ccoc3C)n2)c1 6.56 µM
Cc1ccc(/C=N/Nc2ncnc3nc[nH]c23)cc1 0.826 µM
Cc1ccc(NC(=O)Nc2ncnc3nc[nH]c23)cc1 2.93 µM
Cc1ccc(/C=N/Nc2nnc(Cl)c3ccccc23)cc1 0.414 µM
CCc1ccc(/C=N/Nc2ncnc3nc[nH]c23)cc1 0.656 µM
Cc1cccc(/C=N/NC(=O)c2ccc(Br)cc2)c1 18.5 µM
CCN(CC)c1ccc(NC(=S)NC(=O)c2cccs2)cc1 2.33 µM
O=C(NNC(=S)Nc1ccccc1)c1cccs1 2.07 µM
COc1ccc(NC(=S)NNC(=O)c2cccs2)cc1 7.36 µM
Cc1ccc(-n2ncc3c(Nc4cccc(C)c4C)ncnc32)cc1 2.07 µM
CCOc1ccccc1Nc1ncnc2c1cnn2-c1ccc(C)cc1 5.21 µM
CCc1ccccc1Nc1ncnc2c1cnn2-c1ccc(Cl)cc1 6.56 µM
CCOc1ccccc1-c1nc(-c2ccc(C)nc2OC)no1 3.69 µM
COc1nc(-c2ccccc2)ccc1-c1noc(C)n1 7.36 µM
COc1ccccc1-c1nc(-c2ccc(C)nc2OC)no1 3.29 µM
COc1nc(C)ccc1-c1noc(-c2cccs2)n1 1.85 µM
CCOc1ccc(-c2nc(-c3ccccc3C)no2)cc1 0.826 µM
O=C(/C=C/c1c(F)cccc1Cl)Nc1ncccn1 3.29 µM
NC(=O)c1ccccc1NC(=O)/C=C/c1c(Cl)cccc1Cl 2.93 µM
O=C(/C=C/c1c(F)cccc1Cl)Nc1nc2ccccc2[nH]1 5.21 µM
S=C(Nc1ccc2[nH]ccc2c1)NC1CCCCC1 4.14 µM
Cc1cccn2cc(-c3c[nH]c4ccccc34)nc12 13.1 µM
O=C(c1cc(COc2ccc(F)cc2F)on1)N1CCSCC1 5.85 µM
O=C(c1cc(COc2ccc(F)cc2Cl)on1)N1CCSCC1 6.56 µM
O=C(c1cc(COc2ccc(F)cc2Cl)on1)N1CCCCCC1 4.14 µM
O=C(c1cc(COc2ccc(F)cc2F)on1)N1CCOCC1 14.7 µM
O=C(c1cc(COc2c(F)cccc2F)on1)N1CCCCCC1 7.36 µM
O=c1c(Cl)c(N2CCN(c3ccc(F)cc3)CC2)cnn1-c1nc2ccccc2s1 3.29 µM
Cc1ccc(C)c(N2CCN(c3cnn(-c4nc5ccccc5s4)c(=O)c3Cl)CC2)c1 0.927 µM
O=C(/C=C/c1ccccc1)NC1CC2CCC1C2 (centres undefined) 7.36 µM
Cc1cc(-c2ccc(N3CCOCC3)cc2)nc2ccccc12 3.29 µM
COc1cccc(C(=O)NN2C(=S)N(c3ccccc3)C(=O)C2CC(N)=O)c1 (centres undefined) 6.56 µM
NC(=O)CC1C(=O)N(c2ccccc2)C(=S)N1NC(=O)c1ccc(Br)cc1 (centres undefined) 7.36 µM
COc1ccc(-c2nnc(-c3ccc(Br)o3)o2)cc1OC 14.7 µM
COc1ccc(-c2nnc(-c3ccccc3)o2)cc1OC 3.69 µM
CCOc1ccc(-c2nnc(-c3cccs3)o2)cc1OCC 6.56 µM
COc1ccccc1-c1nnc(-c2ccc(N3CCOCC3)cc2)o1 7.36 µM
COc1ccc(-c2noc(-c3cccs3)n2)cc1OC 0.826 µM
c1csc(-c2nc(-c3ccc(-c4ccon4)s3)no2)c1 0.329 µM
COc1ccc(CCN(C)C(=O)CCc2nnc(-c3ccccc3)o2)cc1OC 4.65 µM
CN(C)c1ccc(-c2nnc(-c3cccs3)o2)cc1 0.117 µM
COc1ccc(-c2nnc(-c3cccs3)o2)cc1OC 2 µM
CCOc1ccc(-c2nnc(-c3ccco3)o2)cc1OCC 16.5 µM
CC1CCc2c(sc(/N=C/N(C)C)c2C#N)C1 (centres undefined) 7.36 µM
Cc1c(-c2nsc(NC(=O)c3cccs3)n2)nnn1-c1ccc(F)cc1 0.521 µM
Cc1cccc2cc(/C=N/Nc3ccc(C(=O)O)cc3)c(Cl)nc12 0.521 µM
COc1ccc(/C=N/n2c(N)nc3ccccc32)cc1OC 16.5 µM
Cn1ncc2c(Nc3ccc4ccccc4c3)ncnc21 4.65 µM
Cn1c2ccccc2c(=O)c2ccc(-c3ccc4c(c3)OCO4)cc21 1.04 µM
COc1ccc(NC(=O)c2cc(F)cc(F)c2)cc1Cl 9.27 µM
